# Measurements: article PMC7862700, “An all-to-all approach to the identification of sequence-specific readers for epigenetic DNA modifications on cytosine”
# Experiments:
# Assay in all cases: DAPPL (digital affinity profiling via proximity ligation, sequencing); 10 mM Tris-HCl pH 7.5, 50 mM NaCl, 1 mM DTT, 4% glycerol, room temperature, 30 min; GST-TFs on glutathione beads, 16-mer random dsDNA library, 0.1% formaldehyde crosslink after washing; high values mean tight binding
# Conditions in all cases: protein: recombinant; tags: N-terminal GST; dsDNA, one strand shown
# FLI1 = molecular target: T1, FLI1 (Homo sapiens, UniProt Q01543 1-452)
# T1 sequence: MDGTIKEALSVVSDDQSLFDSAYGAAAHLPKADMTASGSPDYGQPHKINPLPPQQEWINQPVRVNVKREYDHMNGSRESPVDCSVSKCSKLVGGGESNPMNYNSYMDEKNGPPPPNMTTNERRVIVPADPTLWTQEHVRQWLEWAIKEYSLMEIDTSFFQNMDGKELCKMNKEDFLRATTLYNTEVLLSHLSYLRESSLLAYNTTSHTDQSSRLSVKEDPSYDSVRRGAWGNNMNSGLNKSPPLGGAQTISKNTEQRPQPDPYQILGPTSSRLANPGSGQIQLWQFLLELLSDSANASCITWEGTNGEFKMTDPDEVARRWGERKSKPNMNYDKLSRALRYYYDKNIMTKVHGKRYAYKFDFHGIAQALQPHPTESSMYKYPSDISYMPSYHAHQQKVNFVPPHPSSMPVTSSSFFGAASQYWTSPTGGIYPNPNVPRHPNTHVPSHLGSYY
# How it was run: (§1)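 Human transcription factors carrying a GST fusion were produced in yeast, bound to glutathione beads, tagged with DNA barcodes and pooled together with a tag-only sample. Each pool was held with 200 nmole of a random double-stranded 16-mer DNA library in Tris/NaCl/DTT/glycerol buffer for 30 min at room temperature, then washed, crosslinked in 0.1% formaldehyde, proximity-ligated with BsaI/T4 ligase (1 h, 37 °C), PCR-amplified and sequenced on an Illumina NextSeq500. Binding signal is the read frequency of each hexamer for a given factor divided by its frequency in the tag-only sample.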
# ELK1 = molecular target: T2, ELK1 (Homo sapiens, UniProt P19419 1-428)
# T2 sequence: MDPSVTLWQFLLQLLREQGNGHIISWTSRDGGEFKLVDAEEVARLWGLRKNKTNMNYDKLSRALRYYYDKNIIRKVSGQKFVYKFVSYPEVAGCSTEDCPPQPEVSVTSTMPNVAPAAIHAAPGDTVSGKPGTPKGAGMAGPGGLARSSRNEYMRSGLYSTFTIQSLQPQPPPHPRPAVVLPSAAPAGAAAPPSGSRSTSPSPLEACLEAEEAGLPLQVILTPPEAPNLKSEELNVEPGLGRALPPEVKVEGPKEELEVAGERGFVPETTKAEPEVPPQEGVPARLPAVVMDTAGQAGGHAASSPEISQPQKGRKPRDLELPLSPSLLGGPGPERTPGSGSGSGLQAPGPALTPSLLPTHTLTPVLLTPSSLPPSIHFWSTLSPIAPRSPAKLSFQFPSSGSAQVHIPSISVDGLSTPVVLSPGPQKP
# How it was run: as §1
# GABPA = molecular target: T3, GABPA (Homo sapiens, UniProt Q06546 1-454)
# T3 sequence: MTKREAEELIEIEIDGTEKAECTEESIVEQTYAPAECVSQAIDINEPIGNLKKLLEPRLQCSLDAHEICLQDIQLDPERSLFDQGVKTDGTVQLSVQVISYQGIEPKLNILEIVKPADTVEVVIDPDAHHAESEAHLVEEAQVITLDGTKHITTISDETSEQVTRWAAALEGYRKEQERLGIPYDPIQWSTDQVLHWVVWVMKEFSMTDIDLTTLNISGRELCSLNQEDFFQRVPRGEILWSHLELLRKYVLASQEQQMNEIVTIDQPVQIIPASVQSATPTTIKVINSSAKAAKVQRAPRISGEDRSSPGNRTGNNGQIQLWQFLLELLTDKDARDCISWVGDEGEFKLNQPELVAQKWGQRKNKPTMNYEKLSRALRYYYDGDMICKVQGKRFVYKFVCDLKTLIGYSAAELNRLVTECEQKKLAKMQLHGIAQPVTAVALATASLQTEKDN
# How it was run: as §1
# ERG = molecular target: T4, ERG (Homo sapiens, UniProt P11308 1-479)
# T4 sequence: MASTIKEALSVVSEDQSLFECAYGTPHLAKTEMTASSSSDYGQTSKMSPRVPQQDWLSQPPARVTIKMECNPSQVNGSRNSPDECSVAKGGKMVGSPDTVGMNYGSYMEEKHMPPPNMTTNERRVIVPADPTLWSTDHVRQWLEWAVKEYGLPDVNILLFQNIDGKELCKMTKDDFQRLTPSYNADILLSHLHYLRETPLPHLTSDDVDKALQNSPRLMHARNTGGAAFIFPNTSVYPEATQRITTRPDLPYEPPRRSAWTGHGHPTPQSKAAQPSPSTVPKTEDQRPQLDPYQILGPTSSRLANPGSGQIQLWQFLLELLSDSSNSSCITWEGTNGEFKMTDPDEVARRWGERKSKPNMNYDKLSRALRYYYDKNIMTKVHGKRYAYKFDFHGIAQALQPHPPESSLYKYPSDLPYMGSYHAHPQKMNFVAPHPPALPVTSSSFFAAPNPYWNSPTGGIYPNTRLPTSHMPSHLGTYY
# How it was run: as §1
# ELF1 = ELF1 (Homo sapiens, UniProt P32519 1-619)
# ELF1, sequence (P32519 whole entry): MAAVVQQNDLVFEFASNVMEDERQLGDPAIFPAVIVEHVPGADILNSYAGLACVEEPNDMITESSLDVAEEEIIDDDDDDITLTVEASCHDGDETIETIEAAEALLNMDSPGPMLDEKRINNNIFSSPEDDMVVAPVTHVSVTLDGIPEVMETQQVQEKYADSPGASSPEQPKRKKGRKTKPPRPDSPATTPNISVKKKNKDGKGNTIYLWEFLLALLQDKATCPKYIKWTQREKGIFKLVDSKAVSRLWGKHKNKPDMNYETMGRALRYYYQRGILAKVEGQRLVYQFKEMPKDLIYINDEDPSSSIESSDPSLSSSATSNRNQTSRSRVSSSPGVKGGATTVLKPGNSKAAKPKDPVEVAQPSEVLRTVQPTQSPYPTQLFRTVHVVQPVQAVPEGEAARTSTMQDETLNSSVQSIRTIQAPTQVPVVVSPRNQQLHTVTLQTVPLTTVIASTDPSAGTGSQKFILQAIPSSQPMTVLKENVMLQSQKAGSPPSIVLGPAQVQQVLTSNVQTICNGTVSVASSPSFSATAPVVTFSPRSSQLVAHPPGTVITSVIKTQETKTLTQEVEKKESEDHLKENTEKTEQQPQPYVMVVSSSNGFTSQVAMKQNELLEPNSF
# How it was run: as §1
# EHF = molecular target: T5, EHF (Homo sapiens, UniProt Q9NZC4 1-300)
# T5 sequence: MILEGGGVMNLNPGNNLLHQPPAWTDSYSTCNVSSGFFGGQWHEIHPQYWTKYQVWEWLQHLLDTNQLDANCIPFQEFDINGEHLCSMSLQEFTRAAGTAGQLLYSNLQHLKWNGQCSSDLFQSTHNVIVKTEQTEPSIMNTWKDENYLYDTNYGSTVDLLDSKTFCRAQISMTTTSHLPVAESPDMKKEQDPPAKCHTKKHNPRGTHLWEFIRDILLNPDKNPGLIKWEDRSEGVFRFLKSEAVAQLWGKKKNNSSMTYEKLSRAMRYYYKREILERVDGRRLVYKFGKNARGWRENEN
# How it was run: as §1
# SPI1 = SPI1 (Homo sapiens, UniProt P17947 1-270)
# How it was run: as §1
# SPIB = SPIB (Homo sapiens, UniProt Q01892 1-262)
# SPIB, sequence (Q01892 whole entry): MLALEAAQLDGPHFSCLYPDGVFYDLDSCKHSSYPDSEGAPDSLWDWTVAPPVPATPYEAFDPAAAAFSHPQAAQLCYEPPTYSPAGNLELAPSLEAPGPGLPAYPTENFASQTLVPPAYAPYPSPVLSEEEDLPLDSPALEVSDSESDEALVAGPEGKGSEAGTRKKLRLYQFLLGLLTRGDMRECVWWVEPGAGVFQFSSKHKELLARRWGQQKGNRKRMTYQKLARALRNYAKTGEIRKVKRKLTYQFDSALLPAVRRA
# How it was run: as §1
# ELK3 = molecular target: T6, ELK3 (Homo sapiens, UniProt P41970 1-407)
# T6 sequence: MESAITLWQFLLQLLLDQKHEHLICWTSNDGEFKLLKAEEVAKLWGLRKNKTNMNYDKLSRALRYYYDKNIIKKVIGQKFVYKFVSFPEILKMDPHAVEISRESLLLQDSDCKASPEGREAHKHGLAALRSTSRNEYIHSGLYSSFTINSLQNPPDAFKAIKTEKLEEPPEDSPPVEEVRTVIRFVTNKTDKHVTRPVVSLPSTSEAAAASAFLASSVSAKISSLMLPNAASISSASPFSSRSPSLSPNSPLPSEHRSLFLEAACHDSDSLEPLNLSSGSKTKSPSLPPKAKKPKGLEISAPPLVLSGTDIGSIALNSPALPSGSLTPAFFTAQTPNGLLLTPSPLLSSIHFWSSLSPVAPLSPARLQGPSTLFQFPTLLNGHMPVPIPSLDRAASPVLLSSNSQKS
# How it was run: as §1
# FEV = molecular target: T7, FEV (Homo sapiens, UniProt Q99581 1-238)
# T7 sequence: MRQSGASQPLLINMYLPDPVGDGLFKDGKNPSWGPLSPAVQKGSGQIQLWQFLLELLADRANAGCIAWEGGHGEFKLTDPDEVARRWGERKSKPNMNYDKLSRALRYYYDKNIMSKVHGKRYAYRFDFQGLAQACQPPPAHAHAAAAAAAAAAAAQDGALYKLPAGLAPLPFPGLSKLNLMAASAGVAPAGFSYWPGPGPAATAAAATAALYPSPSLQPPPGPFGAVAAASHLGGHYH
# How it was run: as §1
# ETV5 = ETV5 (Homo sapiens, UniProt P41161 1-510)
# ETV5, sequence (P41161 whole entry): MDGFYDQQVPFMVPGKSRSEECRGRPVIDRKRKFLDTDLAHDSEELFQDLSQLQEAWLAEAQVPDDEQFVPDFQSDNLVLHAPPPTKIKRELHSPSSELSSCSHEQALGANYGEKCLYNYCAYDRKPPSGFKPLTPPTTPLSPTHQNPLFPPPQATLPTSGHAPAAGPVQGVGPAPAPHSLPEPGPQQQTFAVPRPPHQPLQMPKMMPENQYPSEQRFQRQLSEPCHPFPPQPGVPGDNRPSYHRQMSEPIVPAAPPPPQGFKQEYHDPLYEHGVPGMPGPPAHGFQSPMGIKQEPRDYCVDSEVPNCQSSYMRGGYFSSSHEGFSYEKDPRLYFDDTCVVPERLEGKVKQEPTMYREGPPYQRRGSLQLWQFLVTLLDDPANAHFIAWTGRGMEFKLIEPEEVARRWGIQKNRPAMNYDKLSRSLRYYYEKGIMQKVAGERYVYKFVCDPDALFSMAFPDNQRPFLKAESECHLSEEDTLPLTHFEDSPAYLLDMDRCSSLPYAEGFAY
# How it was run: as §1
# SPIC = molecular target: T8, SPIC (Homo sapiens, UniProt Q8N5J4 1-248)
# T8 sequence: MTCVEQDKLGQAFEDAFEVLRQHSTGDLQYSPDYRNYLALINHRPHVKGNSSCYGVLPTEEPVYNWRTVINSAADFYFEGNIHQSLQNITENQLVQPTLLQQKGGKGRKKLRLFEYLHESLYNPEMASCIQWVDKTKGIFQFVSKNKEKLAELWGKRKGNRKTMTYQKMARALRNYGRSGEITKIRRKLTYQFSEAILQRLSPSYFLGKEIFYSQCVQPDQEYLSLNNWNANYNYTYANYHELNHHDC
# How it was run: as §1
# ELF4 = ELF4 (Homo sapiens, UniProt Q99607 1-663)
# ELF4, sequence (Q99607 whole entry): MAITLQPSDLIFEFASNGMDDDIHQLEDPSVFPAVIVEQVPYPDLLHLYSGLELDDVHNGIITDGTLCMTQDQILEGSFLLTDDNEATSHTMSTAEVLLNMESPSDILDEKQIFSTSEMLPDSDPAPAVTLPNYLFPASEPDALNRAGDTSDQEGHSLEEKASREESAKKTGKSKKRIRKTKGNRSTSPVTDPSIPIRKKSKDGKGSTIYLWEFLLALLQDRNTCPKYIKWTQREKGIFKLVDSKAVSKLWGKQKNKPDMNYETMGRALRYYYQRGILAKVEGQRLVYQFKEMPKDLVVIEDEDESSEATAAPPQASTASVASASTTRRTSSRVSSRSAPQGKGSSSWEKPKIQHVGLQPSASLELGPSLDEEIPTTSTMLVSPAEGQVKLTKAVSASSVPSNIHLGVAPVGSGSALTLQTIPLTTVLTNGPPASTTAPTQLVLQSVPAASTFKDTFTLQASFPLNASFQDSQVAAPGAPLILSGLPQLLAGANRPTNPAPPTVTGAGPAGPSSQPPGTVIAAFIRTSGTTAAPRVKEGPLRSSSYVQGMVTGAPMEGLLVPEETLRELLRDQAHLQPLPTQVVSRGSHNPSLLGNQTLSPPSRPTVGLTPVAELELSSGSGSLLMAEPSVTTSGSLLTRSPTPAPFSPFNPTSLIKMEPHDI
# How it was run: as §1
# ETV1 = ETV1 (Homo sapiens, UniProt P50549 1-477)
# ETV1, sequence (P50549 whole entry): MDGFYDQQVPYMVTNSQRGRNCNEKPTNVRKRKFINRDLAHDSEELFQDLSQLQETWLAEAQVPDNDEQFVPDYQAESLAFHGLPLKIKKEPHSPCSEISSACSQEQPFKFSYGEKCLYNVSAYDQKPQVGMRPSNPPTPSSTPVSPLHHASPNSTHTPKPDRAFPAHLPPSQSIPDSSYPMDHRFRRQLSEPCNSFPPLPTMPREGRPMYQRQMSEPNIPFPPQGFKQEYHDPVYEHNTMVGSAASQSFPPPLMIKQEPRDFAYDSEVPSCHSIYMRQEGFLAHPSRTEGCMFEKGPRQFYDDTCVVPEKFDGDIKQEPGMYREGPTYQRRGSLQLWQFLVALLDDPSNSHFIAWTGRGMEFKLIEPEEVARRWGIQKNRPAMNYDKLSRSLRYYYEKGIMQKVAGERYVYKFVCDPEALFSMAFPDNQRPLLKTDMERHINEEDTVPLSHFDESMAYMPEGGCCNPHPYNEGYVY
# How it was run: as §1
# ETV3L = molecular target: T9, ETV3L (Homo sapiens, UniProt Q6ZN32 1-361)
# T9 sequence: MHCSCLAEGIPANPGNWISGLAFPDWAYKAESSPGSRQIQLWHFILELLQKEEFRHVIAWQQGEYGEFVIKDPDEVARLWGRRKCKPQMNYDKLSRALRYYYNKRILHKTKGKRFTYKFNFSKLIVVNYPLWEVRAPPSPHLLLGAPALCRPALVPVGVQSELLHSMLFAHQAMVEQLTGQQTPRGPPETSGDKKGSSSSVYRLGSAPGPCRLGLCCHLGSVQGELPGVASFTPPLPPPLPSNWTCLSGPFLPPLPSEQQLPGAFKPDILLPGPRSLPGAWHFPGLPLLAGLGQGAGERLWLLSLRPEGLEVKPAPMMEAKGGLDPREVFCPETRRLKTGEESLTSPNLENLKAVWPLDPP
# How it was run: as §1
# ETS2 = molecular target: T10, ETS2 (Homo sapiens, UniProt P15036 1-469)
# T10 sequence: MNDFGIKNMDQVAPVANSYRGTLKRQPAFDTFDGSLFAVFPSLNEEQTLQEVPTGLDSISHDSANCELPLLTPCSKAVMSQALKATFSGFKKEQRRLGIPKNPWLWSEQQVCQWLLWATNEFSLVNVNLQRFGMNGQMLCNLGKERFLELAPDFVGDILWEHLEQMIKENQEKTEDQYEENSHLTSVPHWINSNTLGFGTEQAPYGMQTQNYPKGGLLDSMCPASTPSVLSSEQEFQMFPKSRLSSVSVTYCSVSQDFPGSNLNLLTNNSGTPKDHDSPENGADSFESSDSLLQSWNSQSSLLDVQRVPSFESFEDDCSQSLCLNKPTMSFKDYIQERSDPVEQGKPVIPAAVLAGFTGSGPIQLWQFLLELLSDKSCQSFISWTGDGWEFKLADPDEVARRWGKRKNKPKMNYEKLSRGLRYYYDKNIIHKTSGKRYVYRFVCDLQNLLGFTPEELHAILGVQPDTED
# How it was run: as §1
# SPDEF = molecular target: T11, SPDEF (Homo sapiens, UniProt O95238 1-335)
# T11 sequence: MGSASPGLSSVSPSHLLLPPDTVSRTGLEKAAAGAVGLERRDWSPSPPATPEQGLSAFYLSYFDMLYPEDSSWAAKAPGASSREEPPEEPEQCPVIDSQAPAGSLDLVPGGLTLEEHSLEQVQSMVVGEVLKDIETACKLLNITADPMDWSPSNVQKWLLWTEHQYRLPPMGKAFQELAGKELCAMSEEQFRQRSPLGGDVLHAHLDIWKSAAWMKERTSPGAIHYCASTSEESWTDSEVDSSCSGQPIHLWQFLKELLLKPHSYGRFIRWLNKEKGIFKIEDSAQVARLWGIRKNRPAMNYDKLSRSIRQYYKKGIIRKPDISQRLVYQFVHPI
# How it was run: as §1
# ETV3 = molecular target: T12, ETV3 (Homo sapiens, UniProt P41162-2 1-143)
# T12 sequence: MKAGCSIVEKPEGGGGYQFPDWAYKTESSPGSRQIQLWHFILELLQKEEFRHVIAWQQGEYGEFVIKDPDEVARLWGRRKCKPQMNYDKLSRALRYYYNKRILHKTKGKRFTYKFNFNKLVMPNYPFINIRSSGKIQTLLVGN
# How it was run: as §1
# ETV6 = ETV6 (Homo sapiens, UniProt P41212 1-452)
# ETV6, sequence (P41212 whole entry): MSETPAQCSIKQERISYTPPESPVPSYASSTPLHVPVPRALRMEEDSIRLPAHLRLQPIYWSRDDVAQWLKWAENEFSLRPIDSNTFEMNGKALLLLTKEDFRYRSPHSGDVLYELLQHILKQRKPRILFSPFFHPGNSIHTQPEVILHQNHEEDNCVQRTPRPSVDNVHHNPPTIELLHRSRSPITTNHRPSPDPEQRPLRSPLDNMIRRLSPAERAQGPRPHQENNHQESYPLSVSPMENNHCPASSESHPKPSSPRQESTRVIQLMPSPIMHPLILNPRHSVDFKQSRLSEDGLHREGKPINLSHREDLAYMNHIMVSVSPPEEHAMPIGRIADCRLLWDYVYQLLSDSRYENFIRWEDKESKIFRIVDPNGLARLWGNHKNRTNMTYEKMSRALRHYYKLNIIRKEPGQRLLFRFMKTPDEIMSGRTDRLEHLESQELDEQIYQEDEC
# How it was run: as §1
sequence,measurement,setting,value
GCTGCC,binding signal,FLI1,"1.13 fold enrichment (6-mer frequency, TF over GST control)"
same,binding signal,ELK1,"1.08 fold enrichment (6-mer frequency, TF over GST control)"
same,binding signal,GABPA,"1.18 fold enrichment (6-mer frequency, TF over GST control)"
same,binding signal,ERG,"1.02 fold enrichment (6-mer frequency, TF over GST control)"
same,binding signal,ELF1,"1.03 fold enrichment (6-mer frequency, TF over GST control)"
same,binding signal,EHF,"1.24 fold enrichment (6-mer frequency, TF over GST control)"
same,binding signal,SPI1,"1.06 fold enrichment (6-mer frequency, TF over GST control)"
same,binding signal,SPIB,"1.03 fold enrichment (6-mer frequency, TF over GST control)"
same,binding signal,ELK3,"1.05 fold enrichment (6-mer frequency, TF over GST control)"
same,binding signal,FEV,"1.14 fold enrichment (6-mer frequency, TF over GST control)"
same,binding signal,ETV5,"1.04 fold enrichment (6-mer frequency, TF over GST control)"
same,binding signal,SPIC,"1.01 fold enrichment (6-mer frequency, TF over GST control)"
same,binding signal,ELF4,"1.06 fold enrichment (6-mer frequency, TF over GST control)"
same,binding signal,ETV1,"1.19 fold enrichment (6-mer frequency, TF over GST control)"
same,binding signal,ETV3L,"1.03 fold enrichment (6-mer frequency, TF over GST control)"
same,binding signal,ETS2,"1.08 fold enrichment (6-mer frequency, TF over GST control)"
same,binding signal,SPDEF,"1.09 fold enrichment (6-mer frequency, TF over GST control)"
same,binding signal,ETV3,"1.12 fold enrichment (6-mer frequency, TF over GST control)"
same,binding signal,ETV6,"1.13 fold enrichment (6-mer frequency, TF over GST control)"
